Assay outcomes from PubChem.
Cycloheximide cs = Cycloheximide Counterscreen for Small Molecule Inhibitors of Shiga Toxin; cell reporter, cycloheximide protein synthesis inhibition counterscreen; max response, %; hit rate 12% among 300,000; AID 2314, 2010; in the data active = max response mostly above about 13%, no sharp cut-off; inactive = mostly below about 14%; also: read at 38.3 µM for the half of the compounds with a filed dose; 0% is about no effect
Pf growth 48h = Primary qHTS for delayed death inhibitors of the malarial parasite plastid, 48 hour incubation; P. falciparum luciferase growth in erythrocytes, 48 h; Potency, µM (titrated, usually from 28.7 µM), inactives show at the top dose activity change, negative = inhibition, hits mostly inhibitors; hit rate 5.9% among 310,000; AID 504832, 2011; also: potency is read from the fitted curve at half-maximal effect; % is scaled to controls: 0 for no effect and ±100 for the full control effect
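Here the parasites carry a stable luciferase gene and grow inside erythrocytes in Albumax-based RPMI medium with compound for one erythrocytic cycle. Activity is scored as loss of luminescent signal.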
NS1 inh = qHTS Assay for Inhibitors of Influenza NS1 Protein Function; Potency, µM (top dose mostly 46.1 µM), without a hit: top-dose activity, positive = more growth; hit rate 0.4% among 270,000; calls by dose curve; also: potency is read from the fitted curve at half-maximal effect; actives are rising curves; nearly all actives have a fitted effect of over 50% in size
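Growth recovery, yeast-based: influenza A NS1 expressed in S. cerevisiae causes slow growth, and suppressors are detected by OD600. The parent strain without NS1 is used as positive control.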
Shiga inhibitor = A qHTS for Small Molecule Inhibitors of Shiga Toxin. hit rate 9.2% among 290,000. inhibition, % at 38.7 µM. AID 2315, 2010. Vero cells, Shiga toxin protein synthesis inhibition reporter; in the data active = inhibition mostly above about 28%, no sharp cut-off; inactive = mostly below about 43%; also: 0% is about no effect
Pf growth 96h = Primary qHTS for delayed death inhibitors of the malarial parasite plastid, 96 hour incubation; P. falciparum luciferase reporter growth, 96 h; Potency, µM (highest dose often 28.7 µM), inactives show top-dose activity change, negative = inhibition, hits mostly inhibitors; hit rate 6.9% among 320,000; AID 504834, 2011; also: potency is read from the fitted curve at half-maximal effect; % is scaled to controls: 0 for no effect and ±100 for the full control effect
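Parasite growth measured via integrated firefly luciferase reporter in P. falciparum. Infected erythrocytes at 2% hematocrit, 0.05% parasitemia final were treated 96 hours at 37 C under 5% CO2, and luminescence was read.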
* hit, by the source's call; i = inactive; u = inconclusive; x = not tested or not shown. A selection: hits, their analogues and other compounds. The true share with any hit is near 21%. Unless noted, calls follow the shape of the dose curve; as a rule, active = well fitted inhibition curve with a large enough effect; inconclusive = small, poorly fitted or top-dose-only effect, or another doubt; inactive = no such curve, though single readings can be large or run the other way.

SMILES | Cycloheximide cs | Pf growth 48h | NS1 inh | Shiga inhibitor | Pf growth 96h
O=C(CSc1nc2ccccc2s1)N/N=C/c1cc([N+](=O)[O-])ccc1O | 16.9* | u | -43.3% | 39.8* | -6.6%
COc1ccc(N(C)S(=O)(=O)c2cccc(C(=O)Nc3nnc(C4CC4)s3)c2)cc1 | -1.0 | u | 4.1% | -17.5 | u
C#CCOc1ccccc1/C=N/NC(=O)c1ccccc1OCc1ccccc1 | 10.6 | u | 12.8% | -19.1 | 10.4µM*
CCN(CC)S(=O)(=O)c1ccc(F)c(C(=O)NCCC(C)C)c1 | 1.0 | -20.6% | -1.9% | 18.0 | 4.15µM*
CC(C)Nc1nc(-c2cccnc2)nc(-c2ccccc2)c1C#N | -4.4 | 8.28µM* | 3.0% | -2.5 | u
COc1cccc(N/C(SC)=C(/C#N)C(=O)NCc2cccs2)c1 | 9.6 | 8.5% | x | -0.4 | 16.4%
Nc1cc(C(F)(F)F)cc2c1SCC(=O)N2 | -2.5 | 1.2% | 11.2% | 14.2 | -2.1%
Cc1cc(O)c2/c(=N\N)c(-c3csc(C)n3)coc2c1 | -2.7 | -11.3% | 14.6% | -5.8 | 107.2%
COC(=O)c1ccc(/C=N\N2CCN(c3ccccc3)CC2)cc1 | 21.0* | 0.0% | 12.3% | 117.6* | -6.3%
CC(=O)Nc1nc2ccc(Br)cc2s1 | 21.3* | 93.2% | -75.4% | 39.9 | u
CO/N=C(\C(=O)N[C@@H]1C(=O)N2C(C(=O)[O-])=C(C[n+]3cccc4c3CCC4)CS[C@H]12)c1csc(N)n1 | x | -17.9% | x | x | -24.0%
COc1ccc(/C(C)=N/Nc2ccc(C(=O)O)cc2)cc1OC | 40.5* | 256.4% | 15.4% | 62.8 | 225.0%
COc1cc(Cl)c(S(=O)(=O)NCc2ccccn2)cc1Cl | -1.7 | -14.5% | -5.9% | -3.4 | x
O=C1CCCc2nc3c(cc21)C(O)Oc1ccccc1-3 (configuration not stated) | 8.2 | 38.1% | -6.5% | 18.3 | -3.3%
COc1ccc(C2=NN(CN3C(=O)C(=O)c4ccccc43)C(c3cccc([N+](=O)[O-])c3)C2)cc1 (configuration not stated) | 12.7* | u | 4.0% | 117.3* | -22.3%
COc1cc(NC(=O)CC(C)S(=O)(=O)c2cc3c(cc2C)NC(=O)CO3)cc(OC)c1OC (configuration not stated) | -2.2 | 7.4% | 5.0% | 12.1 | 0.0%
N#Cc1ccc(-c2ccc(OCC(O)CN3CCCCC3)cc2)cc1 (configuration not stated) | -3.7 | u | 6.7% | -4.7 | u
Cc1ccc(-c2c(C(=O)N/N=C/c3cccs3)nnn2-c2nonc2N)cc1 | -9.7 | u | 11.5% | -7.5 | 1.17µM*
CCOc1ccccc1C(=O)N[C@H](C(=O)OCc1cc([N+](=O)[O-])cc2c1OCOC2)C(C)C | 3.5 | 13.1µM* | 9.8% | 11.5 | u
Cc1cccc(N2C(=O)N3[C@@H]4c5ccccc5OC[C@@H]4[C@@H](c4ccccc4)[C@@]3(C)C2=O)c1 | -2.1 | u | u | -6.2 | u
CCN(CC(=O)Nc1c(F)cccc1F)C(=O)c1cc([N+](=O)[O-])ccc1N1CCCCC1 | x | u | x | x | 3.7%
O=C(/C=C\c1ccco1)Oc1cccc2cccnc12 | 23.1* | u | x | 17.9 | -13.0%
CCc1ccccc1NC(=O)CSc1nnc(-c2ccco2)n1N | -1.7 | 0.6% | 4.6% | 14.9 | x
N#Cc1cc2ccccc2nc1N | -2.4 | 18.3% | -3.5% | 9.0 | 16.4%
CC(=O)N(C)C1=C(O)c2ccccc2C(=O)C1=O | -4.6 | 4.0% | -2.1% | 18.4 | u
SMILES | Cycloheximide cs | Pf growth 48h | NS1 inh | Shiga inhibitor | Pf growth 96h
O=C(COC(=O)[C@@H]1CCCN1S(=O)(=O)c1ccccc1F)NCc1ccc2c(c1)OCO2 | x | -4.3% | x | x | 21.8%
COCCN=C1Sc2nc3ccc(C)cc3cc2CN1Cc1ccco1 | 51.6* | x | -14.6% | 114.1* | u
Cc1ccc(C(c2nnnn2Cc2ccccc2)N2CCN(Cc3ccccc3)CC2)cc1 (configuration not stated) | 9.7 | u | 2.7% | -4.3 | -21.1%
O=C(C1CCCN(S(=O)(=O)c2ccccc2[N+](=O)[O-])C1)N1CCN(c2ccccc2)CC1 (configuration not stated) | 2.7 | u | 12.9% | 13.1 | u
O=[N+]([O-])c1ccc(Oc2ccc(F)cc2)c2ccncc12 | -5.0 | 9.28µM* | -116.5% | -32.9 | x
COc1ccc(OCCNc2cc(N3CCCCC3)ccc2[N+](=O)[O-])cc1 | 0.2 | u | -0.3% | 19.7 | u
COC(=O)CCCC1=CC2=C(c3ccccc3)C(=O)C(C)(OC(=O)C3CCCC3)C(=O)C2=CN1C1CCCCC1 (configuration not stated) | -0.7 | 10.4µM* | 12.7% | 22.2 | u
O=[N+]([O-])c1cccc(-c2cc3ccccc3[nH]2)c1 | 26.5* | 29.9% | -27.8% | 23.0 | 63.8%
O=C(Nc1ccccc1C(=O)O)c1cccc(S(=O)(=O)Nc2ccc(Br)cc2)c1 | 1.1 | 46.6% | 16.7% | -7.3 | 62.2%
CC(C)CC(=O)Nc1ccc(OCC(=O)O)cc1 | -4.7 | -0.1% | -3.0% | -1.3 | x
Cc1cc(SCC(=O)Nc2ccccc2)n2ncc(-c3ccccc3)c2n1 | -0.6 | u | -2.1% | 8.4 | u
COc1ccc2[nH]c3c(c2c1)CCN1C(=O)N([C@@H](C)C(=O)NCc2ccccc2)C(=O)[C@]31C | -3.7 | u | 20.7% | 9.5 | u
CC(C)Oc1cccc(C(=O)C2CCCN(C(=O)CCc3cnn(C)c3)C2)c1 (configuration not stated) | 51.6* | 68.6% | -7.3% | 65.8* | u
O=c1c2c([nH]c3ccccc13)CCCCC2 | -5.1 | 1.65µM* | -70.4% | -6.0 | 1.65µM*
CCC(=O)NC(=S)NNC(=O)c1ccc([N+](=O)[O-])cc1 | 18.7 | u | 8.8% | -7.5 | 13.1µM*
C=CCN(c1ccc(C(=O)NCCSc2ccccc2)cc1)S(C)(=O)=O | 33.4* | 21.0% | -9.0% | 119.7* | 14.7µM*
O=Cc1ccccc1Oc1ccccc1 | 0.5 | 2.1% | 13.9% | 16.7 | 29.1%
Cc1cccc(N2CCN(S(=O)(=O)c3c(C(=O)N4CCCCC4)c(C)n(C)c3C)CC2)c1C | -7.9 | u | 12.5% | -8.4 | -17.1%
Cc1ccc(-n2cc(C(=O)c3ccccc3O)cn2)cc1 | 52.6* | -66.9% | -4.1% | 61.3* | i
CC(C)(C)c1ccc(OCC(O)CN(CCO)CC(O)Cn2ccc3ccccc32)cc1 (configuration not stated) | 2.0 | 11.7µM* | -4.3% | -10.2 | u
O=C(CN1Cc2ccccc2C1=O)Nc1ccc2c(c1)OCCO2 | 83.0* | 95.0% | 1.7% | 85.4* | 6.4%
COc1ccc2c(=O)c3c(=O)n(Cc4ccco4)c(C4CCCCC4)nc3oc2c1 | -4.3 | u | 1.1% | 20.2 | u
O=C(O)c1[nH]c2c([N+](=O)[O-])cc([N+](=O)[O-])cc2c1C(=O)O | x | x | -5.6% | x | x
COc1cccc(C(=O)O/N=C(\N)c2ccc(C)cc2)c1 | 57.1* | u | -34.0% | 83.4* | 34.5%
CC(C)C(=O)NC(=S)Nc1ccc(S(=O)(=O)NC2CCCCC2)cc1 | 5.4 | 3.7% | -1.3% | 18.6 | 16.5µM*
Cc1cc(C(=O)N2CCN(c3ccccc3)CC2)no1 | -3.6 | 5.5% | -4.3% | 2.0 | 46.1%
COc1ccc(C(=O)CSc2nc3ncccc3[nH]2)cc1OC | 10.9 | -5.1% | 3.8% | -8.4 | -2.7%
